Data published in ChEMBL document CHEMBL4513216, “Probing the Open Global Health Chemical Diversity Library for Multistage-Active Starting Points for Next-Generation Antimalarials” (ACS Infect Dis, 2020).
Out of some 69,000 compounds screened, about 8,600 (12%) showed an effect of 50% or more. Shown is part of a subset that was picked to be rich in strong results.

What follows are compounds tested on Plasmodium berghei (assay: Screen against P. berghei liver stage (PbLuc), transformed with Luciferase, at 10uM). Conditions: tested at 10 uM.
Format: functional, HepG2

Row | Structure (SMILES) | INHIBITION [%]
1 | CCS(=O)(=O)CCSc1ccc(Br)cc1 | -59.8
2 | CCc1ncnc(N2CCOCC2CCO)c1F (stereo unspecified) | 6.94
3 | NC(=O)C1(c2cnccn2)CCCN1C(=O)Cc1ccsc1 (stereo unspecified) | 12.84
4 | Cc1cc(-c2cnc(NCc3cccnc3)nc2C(C)C)on1 | 69.4
5 | Cc1ccc2c(c1)C1(CC2)CCN(c2nncs2)CC1 | 56.8
6 | Cc1nc(CN2C[C@@H]3CCCO[C@@H]3[C@H](N(C)C(C)C)C2)cs1 | 66.8
7 | CSCCc1n[nH]c2c1CN(S(=O)(=O)c1cn(C)c(C)n1)CC2 | -10.8
8 | O=C(c1ccno1)N1CCc2ncnc(-c3ccncc3)c2CC1 | 35.5
9 | CCOc1ccc(C(=O)NC2CC2)cc1C | 57
10 | COCCNC(=O)[C@H]1CN(Cc2scnc2C)C[C@H]2OCC[C@@H]12 | -44.8
11 | COCCn1ccc(NC(=O)Nc2cccnc2)n1 | 25.3
12 | C=c1ccoc1=C1NN=C(CNCC2CCCN2c2cccnn2)O1 (stereo unspecified) | 18.5
13 | COc1ccc(CN2C[C@@H]3OCCN(c4ncccn4)[C@@H]3C2)cc1 | 32.4
14 | O=C(C1CC(F)(F)C1)N1CC[C@H]2OCC[C@@]2(COCC2CC2)C1 | 39.3
15 | NC(=O)C1(CCCc2ccccn2)CCCN(CCO)C1 (stereo unspecified) | 30.8
16 | Cc1cnn(C2CN(Cc3nc(-c4ccco4)no3)C2)c1 | -0.847

Row | Structure (SMILES) | INHIBITION [%]
17 | Cc1ccc2nc(CN3CCCCC3C(=O)N3CCOCC3)cn2c1 (stereo unspecified) | 20
18 | CN1CCN(Cc2ccncc2)C(=O)C12CCN(Cc1ccsc1)CC2 | 1.34
19 | CC(C)N(CCS(C)(=O)=O)Cc1csc(Cc2ccc(Cl)cc2)n1 | 35
20 | O=C(c1sccc1Br)N(Cc1cccnc1)C1CC1 | 25.2
21 | CCOCC1CN(C(=O)c2cscn2)Cc2nnn(CC3CC3)c21 (stereo unspecified) | 13.6
22 | CCOc1ccc(CN(CCOC)c2nc(C)nc3oc(C)nc23)cc1 | 83.2
23 | O=C(NC1CCc2c(ccc(=O)n2CC2CC2)C1)c1cscn1 (stereo unspecified) | 41.2
24 | O=C(N1CCCC1)N1CCc2ncnc(C3CCOC3)c2CC1 (stereo unspecified) | 31.8
25 | Cc1nnc(SCCCNc2cc(C3CC3)ncn2)s1 | 58.8
26 | CC(c1nc(C2CC2)no1)N1CCN(CCCN2CCCC2=O)CC1 (stereo unspecified) | -2.53
27 | CCN1CCC2(CC1)NC(=O)c1cc(Br)ccc1-n1nnnc12 | 33.3
28 | Cc1ncccc1Oc1nccnc1C1CCN(S(C)(=O)=O)CC1 | 32.3
29 | c1coc(-c2nc(CN3CCCC(Cn4cncn4)C3)cs2)c1 (stereo unspecified) | 16.8
30 | c1cnc(NCc2cncc3c2CCN(CC2CC2)C3)nc1 | 48.4
31 | CN1CCN(CC2(O)CCCN(C(=O)Cc3cccc(O)c3)CC2)CC1 (stereo unspecified) | -2.09
